Consider four compounds from PubChem BioAssay.

Structures are written as SMILES. Where “and” joins values, the source holds several entries; their conditions need not be identical. Identical values can stand only once. Results filed as inconclusive are left out. Calls of active or inactive are those of the source. Unless noted, the rule behind the calls is not given here.

Assay [1] is described as follows: compounds altering circadian rhythm period length – cell-based, LOPAC library, luminescence reporter (AID 2774).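 Note: values are relative to mean of DMSO wells on each plate.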 The note with it: circadian reporter cells, at 7 µM, actives lie on both sides.
Assay [2] in a line: compounds altering viability of human ES cells (AID 493140).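 Note: cells exposed to compounds for four days before counting.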 The note with it: human embryonic stem cell survival screen; stronger effect = higher value.
Assay [3] is described as follows: P. berghei load reduction in hepatocytes – cell-based, HepG2, luciferase luminescence, HepG2 viability, primary screen (AID 624349; in the data active = parasite load remaining mostly below about 12%, no sharp cut-off; inactive = mostly above about 10%;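 note: 100% = mean of DMSO negative control wells on the same plate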). The note with it: P. berghei liver stage in HepG2, luciferase luminescence, concentration not given here; parasite load remaining: stronger effect = lower value; viability: measured here: HepG2 viability without parasites.
Assay [4] has as its system Hepatitis C virus NS3 helicase. The assay is described as follows: blockers of NS3h binding to ssDNA – biochemical, fluorescence polarization, LOPAC1280 library, primary screen (AID 687035; in the data active = inhibition above about 37%). The conditions noted are these: Purified HCV NS3 helicase, Cy5-dT15 ssDNA binding fluorescence polarization; stronger effect = higher value; concentration not given here. For orientation: Polarisation of emitted light reports the rotation of a fluorescent probe.

A short description of assay [5]: compounds altering Cy5-DNA-NS3h complex signal – biochemical, LOPAC1280, artefact control for HCV NS3 helicase inhibitor project (AID 687037). The conditions noted are these: Cy5-DNA-NS3h complex fluorescence interference counterscreen. A general note: A counterscreen serves to expose hits that act by an unwanted route or on another target.
Assay [6] relates to Aerobactin synthetase IucA (Klebsiella pneumoniae). The assay is described as follows: inhibition of K. pneumoniae IucA enzyme – biochemical, Tocris library, absorbance (AID 1345561).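 Note: 100% = enzyme without compound and 0% = no enzyme.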 The note with it: purified IucA enzyme assay, absorbance (OD) read-out; stronger effect = lower value;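 tested at 8 µM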.
A short description of assay [7]: viability loss in pontine glioma line – cell-based, SU-DIPG-XIII, MIPE4.0, CellTiter-Glo, qHTS, dose response (AID 1347061; cut-off not given, nearly all actives have AC50 up to about 37 µM;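 note: cells exposed to compound for 48 hours before readout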). The note with it: CellTiter-Glo ATP luminescence. For orientation: In ATP-based viability assays light output follows the ATP content of the culture.
The nature of assay [8]: viability loss in pontine glioma line – cell-based, JHH-DIPG-1, MIPE4.0, CellTiter-Glo, qHTS, dose response (AID 1347062; cut-off not given, nearly all actives have AC50 up to about 27 µM). The note with it: JHH-DIPG-1 viability, CellTiter-Glo ATP luminescence.
The nature of assay [9]: growth inhibition of DIPG cells – cell-based, MIPE5.0 library, qHTS (AID 1347068; cut-off not given, nearly all actives have IC50 up to about 30 µM). The note with it: SU-DIPG-XXV viability.
Assay [10] can be described thus: chitosan synthesis blockers in C. neoformans – flow cytometry, Cibacron Brilliant Red staining (AID 1347148).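 Note: compound exposure lasted three days at 37 degrees C.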 The note with it: Cryptococcus neoformans chitosan, stronger effect = lower value; at 10 µM unless noted.
A short description of assay [11]: blockers of cellular phospholipid synthesis – cell-based, LOPAC library, screen 4, primary screen (AID 1347384). The conditions noted are these: animal cells, phospholipid biosynthesis inhibition screen; at 10 µM.
A short description of assay [12]: MELAS cybrid and Rieske KO viability enhancers – cell-based, MELAS cybrids, Rieske KO mouse fibroblasts, CellTiter-Glo, primary screen (AID 1508586;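 active = mean z-score across replicates of 1.96 or higher in either the MELAS or the Rieske mutant cell line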;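 note: z relative to plate mean and SD of compound and empty wells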). The note with it: low glucose.
Assay [13] is described as follows: galactose survival enhancers in mitochondrial complex I cybrids – cell-based, galactose medium, ATP luminescence, primary screen (AID 1645843;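 active = z-score of at least 1.8 in each of two replicates, scored against plate mean and spread of sample wells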;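 note: positive z means more ATP and so rescue of galactose-driven cybrid death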). The note with it: complex I mutant cybrid cells, 72 h, stronger effect = higher value.
The nature of assay [14]: viability loss with induced miR-34 in A549 – imaging, A549 dox-inducible miR-34, nuclei and caspase counts, primary screen (AID 1347080;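 active = compounds whose cell count with miR-34 switched on is under 0.7 times the count with it off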). The note with it: A549 miR-34 inducible, Hoechst nuclei count, 48 h.
Assay [15] in a line: growth inhibition, single agent or in combination, cell-based, chromothripsis tumors, cisplatin or BGB combos (AID 1671449; in the data active = inhibition above about 80%;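 note: cells exposed for 96 hours; 0% = vehicle DMSO and 100% = killing by high DMSO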). The conditions noted are these: LFS_MB_P medulloblastoma cells.
The nature of assay [16]: growth inhibition, single agent and combos, cell-based, chromothripsis tumors, cisplatin or BGB combos (AID 1671450; in the data active = inhibition above about 80%;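 note: cells exposed to compound for four days; 0% = vehicle DMSO and 100% = cell killing by high DMSO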). The note with it: HDN33 neuroblastoma cells, stronger effect = higher value.
A short description of assay [17]: growth inhibition, single agents and combos, ICB984, cell-based, cisplatin or BGB combos, synergistic combos for chromothripsis tumors (AID 1671451).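 Note: cells exposed for 96 hours before readout; 0% = vehicle DMSO and 100% = killing by high DMSO.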 The conditions noted are these: ICB984 medulloblastoma cells, drug combinations, stronger effect = higher value.
The nature of assay [18]: growth inhibition, single agents and combos, HTB85, cell-based, BGB or cisplatin IC20 combos, synergistic combos for chromothripsis tumors (AID 1671453; in the data active = inhibition above about 80%;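 note: cells exposed for 96 hours before readout; 0% = vehicle DMSO and 100% = high DMSO killing control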). The conditions noted are these: HTB85 osteosarcoma cells, drug combinations, stronger effect = higher value.
[19] abbreviates: stronger effect = lower value, cell number ratio, induced over uninduced.
Setting [20] is: measured here: relative caspase fold change +Dox/-Dox.
The mark [21] stands for this setting: measured here: total cells with miR-34 induction, stronger effect = lower value.
Setting [22] is: measured here: total cells without miR-34 induction.

The term viability denotes the share of living cells, or the viability signal relative to a control. In general, inhibition refers to the relative decrease from the control value, in per cent. What is called remaining activity is the signal under treatment as a percentage of the control signal. In general, AC50 refers to the concentration giving half of the maximal activity seen. `Oc1ccc(-c2nc(-c3ccc(F)cc3)c(-c3ccncc3)[nH]2)cc1`: the period change in assay [1] was 1.07 h (active). In addition, the survival in [2] was 94 (inactive). For the same compound, in [3], the parasite load remaining was 28.5% (inactive). The compound further yielded a viability in [3] of 95.1%. For the same compound, the inhibition in assay [4] is -3% (inactive). For the same compound, the fluorescence ratio (interference) in assay [5] is 0.9 (inactive). In addition, the remaining activity in assay [6] was 114% (inactive). Besides, the concentration at half-maximal activity (AC50) in assay [7] is 5.9 µM (active). The compound was called inactive in [8], in [9] and in assay [11]. Further, in assay [10], the fold fluorescence was 8.11 [at 150.9 µM] (inactive). For the same compound, the z-score in assay [12] (MELAS cybrid survival, CellTiter-Glo 48 h, stronger effect = higher value) was -0.659 (inactive); in assay [12] (Rieske KO mouse fibroblast survival, CellTiter-Glo 72 h) it was 0.329; in assay [13] it was 1.04 (inactive) and 0.455 (inactive).
`O=S(=O)(NCCNC/C=C/c1ccc(Br)cc1)c1cccc2cnccc12`: in [1], the period change was -0.05 h (inactive). Besides, the survival in assay [2] is 202 (active). Besides, the parasite load remaining in assay [3] was 26.7% (inactive). In assay [3], the viability is 66.5%. In addition, the remaining activity in [6] is 114% (inactive). Moreover, the outcome in [9] was inactive. Also, the fold change is 0.909 (inactive) and 1.06 (inactive) in assay [14] (setting [19]); 1.15 and 1.08 in assay [14] (setting [20]). Also, the cell count in [14] (setting [21]) was 2930 and 6810; in assay [14] (setting [22]) it was 3220 and 6450. Further, the fold fluorescence in assay [10] is 7.62 [at 112 µM] (inactive). In addition, the z-score in [13] was -0.61 (inactive).
On to `COc1ccc(Nc2nccc(NCCO)n2)cc1`, for which, in assay [6], the remaining activity was 124% (inactive). The compound was classed as inactive in assay [7], in assay [8] and in [9]. Also, the fold change was 0.983 (inactive) and 0.953 (inactive) in assay [14] (setting [19]); 2.19 and 1.76 in [14] (setting [20]). In addition, the cell count is 6220 and 9200 in [14] (setting [21]); 6320 and 9660 in [14] (setting [22]). Further, the z-score in assay [13] is -0.315 (inactive).
Regarding `O=c1ncccn1[C@@H]1O[C@H](CO)[C@@H](O)[C@H]1O`, the remaining activity in assay [6] was 115% (inactive). For the same compound, the outcome in [9] was inactive. In addition, the figures for the fold change in assay [14] (setting [19]) and in assay [14] (setting [20]) were 1 (inactive) and 1.17, respectively. Besides, the figures for the cell count in assay [14] (setting [21]) and in assay [14] (setting [22]) were 7460 and 7440, respectively. In addition, the z-score in assay [13] is -0.025 (inactive). Also, the inhibition in assay [15] (at 0.5 µM, stronger effect = higher value) was 94.5% (active); in [15] (measured here: combination with BGB IC20, at 0.005 µM), -19.6%; in assay [15] (measured here: combination with BGB IC40, at 0.005 µM), -15.6%; in assay [15] (measured here: combination with BGB IC40, at 0.05 µM) it was -21.7%; in assay [15] (measured here: combination with cisplatin, at 0.5 µM, stronger effect = higher value), 116%; in assay [15] (measured here: combination with cisplatin, at 5 µM, stronger effect = higher value), -26.6%. For the same compound, the inhibition was -58.6% in assay [16] (BGB combo, at 5 µM); -38.5% (inactive) in [16] (at 0.5 µM); -44.1% in assay [16] (cisplatin combo, at 5 µM); -41.3% in [16] (measured here: with BGB IC20 combination, at 0.5 µM); -33.1% in assay [16] (measured here: with cisplatin IC20 combination, at 0.5 µM); -32.1% in assay [16] (single agent, at 5 µM). Besides, the inhibition in [17] (BGB IC20 combo, at 0.005 µM) is 4.35%; in [17] (BGB IC40 combo, at 0.005 µM) it was -50.2%; in assay [17] (BGB IC40 combo, at 0.05 µM) it was -18%; in [17] (at 0.5 µM) it was -16.8% (inactive); in assay [17] (cisplatin combo, at 0.05 µM), -22.2%; in assay [17] (cisplatin combo, at 0.5 µM), -22.8%. The inhibition is -30.8% in assay [17] (cisplatin combo, at 5 µM); -3.85% in assay [17] (measured here: 5 uM single agent, at 5 µM); -26.7% (inactive) in assay [18] (at 0.5 µM); -35% in [18] (measured here: with BGB IC20, at 0.5 µM); -20.6% in [18] (measured here: with BGB IC20, at 5 µM); -23.7% in assay [18] (measured here: with cisplatin IC20, at 0.5 µM). Further, the inhibition in assay [18] (measured here: with cisplatin IC20, at 5 µM) was -31.4%; in [18] (single agent, at 5 µM) it was -19.2%.
